{"source": "the supplement of paper PMC10849652", "note": "The full data set covers some 7,900 targets. This sample favours those with a hit. About 0.6% of all pairs of compound and target were hits.", "data": [{"compound": "CC1=C(C=C(C=C1)NC(=O)C2=CC(=CC=C2)C(C)(C)C#N)NC3=CC4=C(C=C3)N=CN(C4=O)C", "assay": "log2 fold change, soluble protein after heating vs DMSO (PISA); higher = thermal stabilisation; K562 cells, 10 uM, 30 min; active = over 0.2 and 3.5 SD of the protein, either way, in both replicates (recomputed)", "outline": "(§1)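 K562 cells at 2×10^6 cells/mL were given 10 μM compound for 30 min. Aliquots then went through 3 min of heating across 48°C-58°C, were pooled, and were extracted in PBS with 0.5% NP-40 at 4°C, and the supernatant after 21,000xg for 90 min was quantified by TMTpro 16plex LC-MS/MS with channel sums equalised. Thermal stability relative to control samples, from duplicates, is given as log2 fold change.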", "values": [{"target": "ROCK2 (UniProt O75116)", "log2 fold change": "0.009 (inactive)"}, {"target": "SCCPDH (UniProt Q8NBX0)", "log2 fold change": "0.147 (inactive)"}, {"target": "RB1 (UniProt P06400)", "log2 fold change": "0.016 (inactive)"}, {"target": "RAB3IL1 (UniProt Q8TBN0)", "log2 fold change": "0.005 (inactive)"}, {"target": "SDCBP (UniProt O00560)", "sequence (O00560 whole entry, looked up)": "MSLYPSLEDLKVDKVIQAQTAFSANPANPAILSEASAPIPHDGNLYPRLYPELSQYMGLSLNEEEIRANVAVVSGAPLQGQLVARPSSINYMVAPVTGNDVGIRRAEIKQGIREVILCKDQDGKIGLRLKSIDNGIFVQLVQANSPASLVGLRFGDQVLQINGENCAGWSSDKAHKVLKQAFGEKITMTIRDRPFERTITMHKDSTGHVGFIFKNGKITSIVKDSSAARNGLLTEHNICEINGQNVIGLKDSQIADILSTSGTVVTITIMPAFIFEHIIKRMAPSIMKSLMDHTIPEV", "log2 fold change": "0.007 (inactive)"}, {"target": "RTN4IP1 (UniProt Q8WWV3)", "sequence (Q8WWV3 whole entry, looked up)": "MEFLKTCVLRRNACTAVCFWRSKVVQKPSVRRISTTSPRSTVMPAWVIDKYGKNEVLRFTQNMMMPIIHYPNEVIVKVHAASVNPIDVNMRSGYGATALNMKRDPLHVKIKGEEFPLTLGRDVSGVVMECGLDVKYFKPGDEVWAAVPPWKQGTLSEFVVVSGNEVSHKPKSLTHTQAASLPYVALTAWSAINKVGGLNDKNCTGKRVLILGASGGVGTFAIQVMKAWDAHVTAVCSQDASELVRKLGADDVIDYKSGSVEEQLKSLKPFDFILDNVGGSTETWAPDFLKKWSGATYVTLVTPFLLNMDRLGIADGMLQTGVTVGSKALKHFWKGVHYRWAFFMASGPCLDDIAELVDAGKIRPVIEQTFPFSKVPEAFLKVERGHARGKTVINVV", "log2 fold change": "0.253 (inactive)"}, {"target": "SGPL1 (UniProt O95470)", "log2 fold change": "-0.036 (inactive)"}, {"target": "RPS14 (UniProt P62263)", "log2 fold change": "0.03 (inactive)"}, {"target": "RAD51 (UniProt Q06609)", "log2 fold change": "-0.012 (inactive)"}, {"target": "SH3GLB2 (UniProt Q9NR46)", "sequence (Q9NR46 whole entry, looked up)": "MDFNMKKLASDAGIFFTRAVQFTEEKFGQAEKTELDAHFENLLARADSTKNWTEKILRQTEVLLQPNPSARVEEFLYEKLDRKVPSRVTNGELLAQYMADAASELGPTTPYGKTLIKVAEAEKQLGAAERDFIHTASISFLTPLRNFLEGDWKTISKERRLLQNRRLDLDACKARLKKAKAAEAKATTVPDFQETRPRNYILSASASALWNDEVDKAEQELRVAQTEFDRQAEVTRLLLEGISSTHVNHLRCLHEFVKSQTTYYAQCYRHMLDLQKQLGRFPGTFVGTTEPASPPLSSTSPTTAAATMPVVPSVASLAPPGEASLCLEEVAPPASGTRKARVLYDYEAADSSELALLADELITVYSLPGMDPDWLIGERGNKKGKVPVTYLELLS", "log2 fold change": "0.047 (inactive)"}, {"target": "RPS5 (UniProt P46782)", "log2 fold change": "0.012 (inactive)"}, {"target": "RAD50 isoform 2 (UniProt Q92878)", "sequence (Q92878 whole entry, looked up)": "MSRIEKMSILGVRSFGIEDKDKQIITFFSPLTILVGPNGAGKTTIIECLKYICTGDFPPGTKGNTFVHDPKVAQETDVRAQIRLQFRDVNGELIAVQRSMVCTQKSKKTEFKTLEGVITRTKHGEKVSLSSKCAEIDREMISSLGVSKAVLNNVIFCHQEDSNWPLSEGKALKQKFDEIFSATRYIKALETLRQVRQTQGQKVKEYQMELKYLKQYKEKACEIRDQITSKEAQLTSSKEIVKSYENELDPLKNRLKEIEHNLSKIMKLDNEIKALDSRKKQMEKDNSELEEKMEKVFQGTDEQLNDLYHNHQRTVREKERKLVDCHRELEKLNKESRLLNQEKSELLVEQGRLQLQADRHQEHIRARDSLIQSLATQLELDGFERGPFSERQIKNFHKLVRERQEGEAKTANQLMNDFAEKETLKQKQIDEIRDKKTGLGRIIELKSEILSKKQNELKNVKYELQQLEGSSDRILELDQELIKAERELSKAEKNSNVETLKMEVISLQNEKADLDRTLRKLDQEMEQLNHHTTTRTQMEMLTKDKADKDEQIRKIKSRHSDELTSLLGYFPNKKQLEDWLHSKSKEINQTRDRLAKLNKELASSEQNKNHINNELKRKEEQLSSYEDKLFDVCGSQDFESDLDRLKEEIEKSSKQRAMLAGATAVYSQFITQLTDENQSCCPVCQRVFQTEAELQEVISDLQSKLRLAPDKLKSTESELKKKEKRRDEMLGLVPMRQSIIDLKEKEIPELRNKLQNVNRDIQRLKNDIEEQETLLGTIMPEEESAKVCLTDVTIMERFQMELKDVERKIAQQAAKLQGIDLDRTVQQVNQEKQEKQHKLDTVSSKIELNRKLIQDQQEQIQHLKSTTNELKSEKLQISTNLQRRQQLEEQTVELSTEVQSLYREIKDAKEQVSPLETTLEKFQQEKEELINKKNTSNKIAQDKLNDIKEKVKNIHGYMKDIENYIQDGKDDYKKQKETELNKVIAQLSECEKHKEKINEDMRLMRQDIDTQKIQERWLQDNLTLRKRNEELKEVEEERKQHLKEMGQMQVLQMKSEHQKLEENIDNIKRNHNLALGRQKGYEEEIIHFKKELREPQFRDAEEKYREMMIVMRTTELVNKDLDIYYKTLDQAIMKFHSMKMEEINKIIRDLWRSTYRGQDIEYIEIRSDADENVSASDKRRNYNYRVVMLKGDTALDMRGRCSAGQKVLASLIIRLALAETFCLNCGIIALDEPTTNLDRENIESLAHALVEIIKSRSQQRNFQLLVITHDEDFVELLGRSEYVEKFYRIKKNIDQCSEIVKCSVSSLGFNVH", "log2 fold change": "0 (inactive)"}, {"target": "RPS13 (UniProt P62277)", "log2 fold change": "0.006 (inactive)"}, {"target": "RHOA (UniProt P61586)", "log2 fold change": "0.015 (inactive)"}, {"target": "SLC12A9 (UniProt Q9BXP2)", "sequence (Q9BXP2 whole entry, looked up)": "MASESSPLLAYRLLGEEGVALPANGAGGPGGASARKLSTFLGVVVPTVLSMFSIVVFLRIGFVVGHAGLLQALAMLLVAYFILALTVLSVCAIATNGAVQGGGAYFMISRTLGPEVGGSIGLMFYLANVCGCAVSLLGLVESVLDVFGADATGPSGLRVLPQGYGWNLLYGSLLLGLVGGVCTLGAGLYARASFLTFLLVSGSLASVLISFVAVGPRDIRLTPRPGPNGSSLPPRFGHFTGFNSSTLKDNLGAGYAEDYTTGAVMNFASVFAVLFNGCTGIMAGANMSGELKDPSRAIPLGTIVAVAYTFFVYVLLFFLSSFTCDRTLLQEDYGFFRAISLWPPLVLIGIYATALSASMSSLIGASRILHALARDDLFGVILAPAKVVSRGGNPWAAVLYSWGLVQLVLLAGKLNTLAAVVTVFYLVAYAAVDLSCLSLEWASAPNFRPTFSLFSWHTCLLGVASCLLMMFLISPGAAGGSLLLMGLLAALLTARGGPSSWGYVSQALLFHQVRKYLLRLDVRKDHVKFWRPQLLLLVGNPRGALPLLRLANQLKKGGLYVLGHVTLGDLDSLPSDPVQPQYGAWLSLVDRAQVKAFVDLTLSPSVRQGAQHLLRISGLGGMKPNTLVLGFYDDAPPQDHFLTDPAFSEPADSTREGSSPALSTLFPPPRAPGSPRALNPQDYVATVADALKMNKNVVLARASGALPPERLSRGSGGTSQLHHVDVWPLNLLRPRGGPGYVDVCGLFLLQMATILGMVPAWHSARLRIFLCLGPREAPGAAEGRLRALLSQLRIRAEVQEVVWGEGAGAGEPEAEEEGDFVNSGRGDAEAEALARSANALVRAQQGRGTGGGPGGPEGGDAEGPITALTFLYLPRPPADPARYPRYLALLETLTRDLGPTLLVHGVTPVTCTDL", "log2 fold change": "-0.007 (inactive)"}, {"target": "SCG3 (UniProt Q8WXD2)", "log2 fold change": "0.134 (inactive)"}, {"target": "RSF1 (UniProt Q96T23)", "log2 fold change": "0.111 (inactive)"}, {"target": "RPS3 (UniProt P23396)", "log2 fold change": "0.011 (inactive)"}, {"target": "RPS6KA1 isoform 2 (UniProt Q15418)", "log2 fold change": "-0.016 (inactive)"}, {"target": "RRAGC (UniProt Q9HB90)", "log2 fold change": "0.005 (inactive)"}, {"target": "SERINC3 (UniProt Q13530)", "log2 fold change": "-0.136 (inactive)"}, {"target": "RBM25 (UniProt P49756)", "log2 fold change": "-0.032 (inactive)"}, {"target": "SKP1 (UniProt P63208)", "sequence (P63208 whole entry, looked up)": "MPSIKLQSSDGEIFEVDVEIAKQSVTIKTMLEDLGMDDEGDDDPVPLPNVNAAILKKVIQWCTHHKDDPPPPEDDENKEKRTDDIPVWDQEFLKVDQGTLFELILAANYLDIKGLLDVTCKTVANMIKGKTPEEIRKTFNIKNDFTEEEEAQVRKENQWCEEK", "log2 fold change": "0.095 (inactive)"}, {"target": "RARS (UniProt P54136)", "log2 fold change": "0.005 (inactive)"}, {"target": "RDH11 (UniProt Q8TC12)", "log2 fold change": "0.068 (inactive)"}, {"target": "RPS15 (UniProt P62841)", "log2 fold change": "-0.014 (inactive)"}, {"target": "RPS18 (UniProt P62269)", "log2 fold change": "-0.014 (inactive)"}, {"target": "RETSAT (UniProt Q6NUM9)", "log2 fold change": "0.014 (inactive)"}, {"target": "RMC1 (UniProt Q96DM3)", "sequence (Q96DM3 whole entry, looked up)": "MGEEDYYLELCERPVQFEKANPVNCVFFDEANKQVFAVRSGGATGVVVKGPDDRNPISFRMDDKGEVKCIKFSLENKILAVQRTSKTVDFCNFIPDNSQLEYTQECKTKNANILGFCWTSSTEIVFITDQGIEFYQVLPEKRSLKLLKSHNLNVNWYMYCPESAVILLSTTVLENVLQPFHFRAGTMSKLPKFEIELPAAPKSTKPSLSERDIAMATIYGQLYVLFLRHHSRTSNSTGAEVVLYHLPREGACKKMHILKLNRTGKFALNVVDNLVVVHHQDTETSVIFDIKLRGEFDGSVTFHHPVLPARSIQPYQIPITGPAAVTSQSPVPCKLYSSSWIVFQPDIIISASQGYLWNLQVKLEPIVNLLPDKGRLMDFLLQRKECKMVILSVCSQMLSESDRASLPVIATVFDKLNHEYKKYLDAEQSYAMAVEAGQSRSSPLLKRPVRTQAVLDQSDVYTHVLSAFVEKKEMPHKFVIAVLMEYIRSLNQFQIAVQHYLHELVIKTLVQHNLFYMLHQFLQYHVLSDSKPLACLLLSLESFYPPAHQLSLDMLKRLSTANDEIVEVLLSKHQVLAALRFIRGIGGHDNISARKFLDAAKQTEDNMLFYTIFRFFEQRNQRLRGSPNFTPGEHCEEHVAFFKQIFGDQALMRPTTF", "log2 fold change": "0.037 (inactive)"}, {"target": "SAAL1 (UniProt Q96ER3)", "log2 fold change": "0.004 (inactive)"}, {"target": "RPA1 (UniProt P27694)", "sequence (P27694 whole entry, looked up)": "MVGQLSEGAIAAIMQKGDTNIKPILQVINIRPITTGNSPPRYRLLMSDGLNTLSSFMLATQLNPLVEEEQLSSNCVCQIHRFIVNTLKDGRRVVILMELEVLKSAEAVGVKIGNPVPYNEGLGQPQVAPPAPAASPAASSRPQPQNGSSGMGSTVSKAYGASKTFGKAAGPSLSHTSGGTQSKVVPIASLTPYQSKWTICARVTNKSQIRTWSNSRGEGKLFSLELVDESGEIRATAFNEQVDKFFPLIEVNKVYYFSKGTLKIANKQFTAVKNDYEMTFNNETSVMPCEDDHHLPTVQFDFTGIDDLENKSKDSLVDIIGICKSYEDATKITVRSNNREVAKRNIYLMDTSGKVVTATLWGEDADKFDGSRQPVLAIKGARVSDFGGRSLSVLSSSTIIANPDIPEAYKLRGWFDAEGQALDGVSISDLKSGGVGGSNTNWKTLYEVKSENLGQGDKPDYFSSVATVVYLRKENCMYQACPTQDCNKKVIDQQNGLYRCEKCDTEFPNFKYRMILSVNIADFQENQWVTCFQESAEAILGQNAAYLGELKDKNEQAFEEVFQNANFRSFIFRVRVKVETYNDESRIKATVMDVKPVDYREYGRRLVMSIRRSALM", "log2 fold change": "0.028 (inactive)"}, {"target": "RAC1 (UniProt P63000)", "log2 fold change": "0.14 (inactive)"}, {"target": "SDHC (UniProt Q99643)", "sequence (Q99643 whole entry, looked up)": "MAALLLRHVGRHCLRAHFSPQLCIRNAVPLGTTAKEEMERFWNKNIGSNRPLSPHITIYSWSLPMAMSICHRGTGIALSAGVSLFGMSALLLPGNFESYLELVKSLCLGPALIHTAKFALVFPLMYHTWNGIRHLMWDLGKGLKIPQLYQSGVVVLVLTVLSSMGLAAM", "log2 fold change": "0.01 (inactive)"}, {"target": "SERPINA7 (UniProt P05543)", "log2 fold change": "-0.121 (inactive)"}]}, {"compound": "CC1=C(C=C(C=C1)NC(=O)C2=CC(=CC=C2)N(C)C)NC(=O)C3=CC=C(C=C3)O", "assay": "log2 fold change, soluble protein after heating vs DMSO (PISA); higher = thermal stabilisation; K562 cells, 10 uM, 30 min; active = over 0.2 and 3.5 SD of the protein, either way, in both replicates (recomputed)", "outline": "as §1", "values": [{"target": "ROCK2 (UniProt O75116)", "log2 fold change": "-0.044 (inactive)"}, {"target": "SCCPDH (UniProt Q8NBX0)", "log2 fold change": "-0.092 (inactive)"}, {"target": "RB1 (UniProt P06400)", "log2 fold change": "-0.011 (inactive)"}, {"target": "RAB3IL1 (UniProt Q8TBN0)", "log2 fold change": "0.002 (inactive)"}, {"target": "SDCBP (UniProt O00560)", "log2 fold change": "0.021 (inactive)"}, {"target": "RTN4IP1 (UniProt Q8WWV3)", "log2 fold change": "-0.033 (inactive)"}, {"target": "SGPL1 (UniProt O95470)", "log2 fold change": "-0.056 (inactive)"}, {"target": "RPS14 (UniProt P62263)", "log2 fold change": "0 (inactive)"}, {"target": "RAD51 (UniProt Q06609)", "log2 fold change": "-0.017 (inactive)"}, {"target": "SH3GLB2 (UniProt Q9NR46)", "log2 fold change": "-0.052 (inactive)"}, {"target": "RPS5 (UniProt P46782)", "log2 fold change": "0 (inactive)"}, {"target": "RAD50 isoform 2 (UniProt Q92878)", "log2 fold change": "-0.024 (inactive)"}, {"target": "RPS13 (UniProt P62277)", "log2 fold change": "0.022 (inactive)"}, {"target": "RHOA (UniProt P61586)", "log2 fold change": "-0.073 (inactive)"}, {"target": "SLC12A9 (UniProt Q9BXP2)", "log2 fold change": "0.056 (inactive)"}, {"target": "SCG3 (UniProt Q8WXD2)", "log2 fold change": "-0.105 (inactive)"}, {"target": "RSF1 (UniProt Q96T23)", "log2 fold change": "-0.112 (inactive)"}, {"target": "RPS3 (UniProt P23396)", "log2 fold change": "0.003 (inactive)"}, {"target": "RPS6KA1 isoform 2 (UniProt Q15418)", "log2 fold change": "-0.187 (inactive)"}, {"target": "RRAGC (UniProt Q9HB90)", "log2 fold change": "0.003 (inactive)"}, {"target": "SERINC3 (UniProt Q13530)", "log2 fold change": "-0.001 (inactive)"}, {"target": "RBM25 (UniProt P49756)", "log2 fold change": "0.017 (inactive)"}, {"target": "SKP1 (UniProt P63208)", "log2 fold change": "0.048 (inactive)"}, {"target": "RARS (UniProt P54136)", "log2 fold change": "0.006 (inactive)"}, {"target": "RDH11 (UniProt Q8TC12)", "log2 fold change": "-0.054 (inactive)"}, {"target": "RPS15 (UniProt P62841)", "log2 fold change": "0.038 (inactive)"}, {"target": "RPS18 (UniProt P62269)", "log2 fold change": "0 (inactive)"}, {"target": "RETSAT (UniProt Q6NUM9)", "log2 fold change": "0.025 (inactive)"}, {"target": "RMC1 (UniProt Q96DM3)", "log2 fold change": "0.001 (inactive)"}, {"target": "SAAL1 (UniProt Q96ER3)", "log2 fold change": "-0.008 (inactive)"}, {"target": "RPA1 (UniProt P27694)", "log2 fold change": "-0.047 (inactive)"}, {"target": "RAC1 (UniProt P63000)", "log2 fold change": "-0.002 (inactive)"}, {"target": "SDHC (UniProt Q99643)", "log2 fold change": "0.023 (inactive)"}, {"target": "SERPINA7 (UniProt P05543)", "log2 fold change": "0.496 (inactive)"}]}, {"compound": "CC1=CC=C(C=C1)SC2=C3C=C(SC3=CN=C2)C(=O)N", "assay": "log2 fold change, soluble protein after heating vs DMSO (PISA); higher = thermal stabilisation; K562 cells, 10 uM, 30 min; active = over 0.2 and 3.5 SD of the protein, either way, in both replicates (recomputed)", "outline": "as §1", "values": [{"target": "ROCK2 (UniProt O75116)", "log2 fold change": "-0.037 (inactive)"}, {"target": "SCCPDH (UniProt Q8NBX0)", "log2 fold change": "0.074 (inactive)"}, {"target": "RB1 (UniProt P06400)", "log2 fold change": "0.034 (inactive)"}, {"target": "RAB3IL1 (UniProt Q8TBN0)", "log2 fold change": "0.008 (inactive)"}, {"target": "SDCBP (UniProt O00560)", "log2 fold change": "0.009 (inactive)"}, {"target": "RTN4IP1 (UniProt Q8WWV3)", "log2 fold change": "0.294 (inactive)"}, {"target": "SGPL1 (UniProt O95470)", "log2 fold change": "0.014 (inactive)"}, {"target": "RPS14 (UniProt P62263)", "log2 fold change": "-0.041 (inactive)"}, {"target": "RAD51 (UniProt Q06609)", "log2 fold change": "-0.042 (inactive)"}, {"target": "SH3GLB2 (UniProt Q9NR46)", "log2 fold change": "0.025 (inactive)"}, {"target": "RPS5 (UniProt P46782)", "log2 fold change": "0.001 (inactive)"}, {"target": "RAD50 isoform 2 (UniProt Q92878)", "log2 fold change": "0.004 (inactive)"}, {"target": "RPS13 (UniProt P62277)", "log2 fold change": "-0.044 (inactive)"}, {"target": "RHOA (UniProt P61586)", "log2 fold change": "0.047 (inactive)"}, {"target": "SLC12A9 (UniProt Q9BXP2)", "log2 fold change": "-0.04 (inactive)"}, {"target": "SCG3 (UniProt Q8WXD2)", "log2 fold change": "-0.011 (inactive)"}, {"target": "RSF1 (UniProt Q96T23)", "log2 fold change": "-0.015 (inactive)"}, {"target": "RPS3 (UniProt P23396)", "log2 fold change": "-0.077 (inactive)"}, {"target": "RPS6KA1 isoform 2 (UniProt Q15418)", "log2 fold change": "0.033 (inactive)"}, {"target": "RRAGC (UniProt Q9HB90)", "log2 fold change": "0.017 (inactive)"}, {"target": "SERINC3 (UniProt Q13530)", "log2 fold change": "0.009 (inactive)"}, {"target": "RBM25 (UniProt P49756)", "log2 fold change": "-0.007 (inactive)"}, {"target": "SKP1 (UniProt P63208)", "log2 fold change": "0.094 (inactive)"}, {"target": "RARS (UniProt P54136)", "log2 fold change": "-0.011 (inactive)"}, {"target": "RDH11 (UniProt Q8TC12)", "log2 fold change": "0.019 (inactive)"}, {"target": "RPS15 (UniProt P62841)", "log2 fold change": "-0.146 (inactive)"}, {"target": "RPS18 (UniProt P62269)", "log2 fold change": "-0.049 (inactive)"}, {"target": "RETSAT (UniProt Q6NUM9)", "log2 fold change": "0.088 (inactive)"}, {"target": "RMC1 (UniProt Q96DM3)", "log2 fold change": "-0.051 (inactive)"}, {"target": "SAAL1 (UniProt Q96ER3)", "log2 fold change": "0.006 (inactive)"}, {"target": "RPA1 (UniProt P27694)", "log2 fold change": "-0.002 (inactive)"}, {"target": "RAC1 (UniProt P63000)", "log2 fold change": "-0.055 (inactive)"}, {"target": "SDHC (UniProt Q99643)", "log2 fold change": "-0.041 (inactive)"}, {"target": "SERPINA7 (UniProt P05543)", "log2 fold change": "0.067 (inactive)"}]}]}
